Reference: PMC7862700, “An all-to-all approach to the identification of sequence-specific readers for epigenetic DNA modifications on cytosine”

Tests used:
Assay in all cases: DAPPL (digital affinity profiling via proximity ligation, sequencing); 10 mM Tris-HCl pH 7.5, 50 mM NaCl, 1 mM DTT, 4% glycerol, room temperature, 30 min; GST-TFs on glutathione beads, 16-mer random dsDNA library, 0.1% formaldehyde crosslink after washing; high values mean tight binding
FEV = molecular target: T1, FEV (Homo sapiens, UniProt Q99581 1-238); settings: protein: recombinant; tags: N-terminal GST; dsDNA, one strand shown
T1 sequence: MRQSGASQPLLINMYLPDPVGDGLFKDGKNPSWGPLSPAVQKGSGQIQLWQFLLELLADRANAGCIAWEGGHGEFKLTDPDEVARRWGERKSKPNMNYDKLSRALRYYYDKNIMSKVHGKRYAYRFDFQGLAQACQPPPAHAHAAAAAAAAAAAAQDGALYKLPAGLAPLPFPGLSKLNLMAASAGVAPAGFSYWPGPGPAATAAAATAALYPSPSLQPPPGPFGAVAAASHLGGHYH
In short: (§1)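 Binding signal is each hexamer's read frequency for a factor divided by its frequency in the tag-only sample. The factors were GST-fused human transcription factors from yeast, captured on glutathione beads, DNA-barcoded and pooled with that sample. Pools were incubated with 200 nmole of a random double-stranded 16-mer DNA library in Tris/NaCl/DTT/glycerol buffer at room temperature for 30 min, then washed, crosslinked with 0.1% formaldehyde, proximity-ligated with BsaI/T4 ligase (1 h, 37 °C), PCR-amplified and sequenced on an Illumina NextSeq500.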

ETV5 = ETV5 (Homo sapiens, UniProt P41161 1-510); settings: protein: recombinant; tags: N-terminal GST; dsDNA, one strand shown
Sequence of ETV5 (P41161 whole entry): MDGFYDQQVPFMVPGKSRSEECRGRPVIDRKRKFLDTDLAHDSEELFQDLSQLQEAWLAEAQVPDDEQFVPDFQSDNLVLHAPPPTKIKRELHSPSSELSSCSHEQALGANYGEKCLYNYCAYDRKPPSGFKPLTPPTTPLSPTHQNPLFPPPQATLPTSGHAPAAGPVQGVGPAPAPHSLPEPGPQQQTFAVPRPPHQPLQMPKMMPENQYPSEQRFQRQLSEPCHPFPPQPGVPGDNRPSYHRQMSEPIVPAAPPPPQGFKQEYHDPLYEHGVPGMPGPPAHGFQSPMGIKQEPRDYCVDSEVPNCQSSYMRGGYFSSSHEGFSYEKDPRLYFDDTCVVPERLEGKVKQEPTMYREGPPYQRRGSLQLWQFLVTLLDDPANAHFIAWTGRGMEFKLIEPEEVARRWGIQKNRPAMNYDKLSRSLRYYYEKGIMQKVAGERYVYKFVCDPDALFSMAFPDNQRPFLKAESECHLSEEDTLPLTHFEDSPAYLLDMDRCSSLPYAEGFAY
In short: as §1

HSF1 = HSF1 (Homo sapiens, UniProt Q00613 1-529); settings: protein: recombinant; tags: N-terminal GST; chain copies: 3; dsDNA, one strand shown
Sequence of HSF1 (Q00613 whole entry): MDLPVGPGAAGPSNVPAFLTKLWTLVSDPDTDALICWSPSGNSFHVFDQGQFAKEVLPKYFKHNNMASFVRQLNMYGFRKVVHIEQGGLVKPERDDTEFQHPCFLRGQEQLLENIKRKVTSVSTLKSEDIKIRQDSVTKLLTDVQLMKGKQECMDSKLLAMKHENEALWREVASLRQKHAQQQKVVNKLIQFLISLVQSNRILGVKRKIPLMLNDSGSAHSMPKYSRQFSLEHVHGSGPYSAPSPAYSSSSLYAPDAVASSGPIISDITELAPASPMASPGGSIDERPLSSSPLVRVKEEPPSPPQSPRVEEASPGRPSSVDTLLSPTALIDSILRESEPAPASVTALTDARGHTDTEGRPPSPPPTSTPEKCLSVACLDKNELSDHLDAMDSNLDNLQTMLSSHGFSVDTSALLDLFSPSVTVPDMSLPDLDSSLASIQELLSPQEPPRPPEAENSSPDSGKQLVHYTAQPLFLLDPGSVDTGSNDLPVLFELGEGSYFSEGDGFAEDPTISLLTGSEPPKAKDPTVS
In short: as §1

SPIC = molecular target: T2, SPIC (Homo sapiens, UniProt Q8N5J4 1-248); settings: protein: recombinant; tags: N-terminal GST; dsDNA, one strand shown
T2 sequence: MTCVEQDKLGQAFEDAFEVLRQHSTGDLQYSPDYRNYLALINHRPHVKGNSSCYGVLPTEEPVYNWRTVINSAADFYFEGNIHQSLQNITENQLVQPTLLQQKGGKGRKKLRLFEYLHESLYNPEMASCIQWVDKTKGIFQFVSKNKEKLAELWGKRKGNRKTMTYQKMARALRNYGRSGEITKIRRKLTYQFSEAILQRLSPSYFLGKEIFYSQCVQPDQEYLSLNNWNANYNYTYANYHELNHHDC
In short: as §1

ELF4 = ELF4 (Homo sapiens, UniProt Q99607 1-663); settings: protein: recombinant; tags: N-terminal GST; dsDNA, one strand shown
Sequence of ELF4 (Q99607 whole entry): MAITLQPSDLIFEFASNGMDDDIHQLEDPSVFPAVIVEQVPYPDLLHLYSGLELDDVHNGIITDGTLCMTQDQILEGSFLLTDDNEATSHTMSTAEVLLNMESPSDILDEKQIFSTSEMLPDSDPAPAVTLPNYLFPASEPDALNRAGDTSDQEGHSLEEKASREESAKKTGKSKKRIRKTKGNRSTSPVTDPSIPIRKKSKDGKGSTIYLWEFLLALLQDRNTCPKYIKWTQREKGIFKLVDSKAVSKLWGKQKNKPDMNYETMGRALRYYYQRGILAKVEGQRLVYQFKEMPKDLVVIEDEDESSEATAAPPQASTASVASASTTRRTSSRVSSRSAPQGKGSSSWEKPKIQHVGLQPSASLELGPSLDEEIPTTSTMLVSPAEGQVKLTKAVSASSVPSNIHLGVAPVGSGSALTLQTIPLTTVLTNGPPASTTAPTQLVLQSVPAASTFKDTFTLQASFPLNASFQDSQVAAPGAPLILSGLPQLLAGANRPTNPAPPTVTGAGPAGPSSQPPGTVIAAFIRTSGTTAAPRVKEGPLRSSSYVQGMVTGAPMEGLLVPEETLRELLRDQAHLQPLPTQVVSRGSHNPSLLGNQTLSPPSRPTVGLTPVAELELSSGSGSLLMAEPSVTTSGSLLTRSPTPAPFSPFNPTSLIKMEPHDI
In short: as §1

ELK4 = molecular target: T3, ELK4 (Homo sapiens, UniProt P28324-2 1-405); settings: protein: recombinant; tags: N-terminal GST; dsDNA, one strand shown
T3 sequence: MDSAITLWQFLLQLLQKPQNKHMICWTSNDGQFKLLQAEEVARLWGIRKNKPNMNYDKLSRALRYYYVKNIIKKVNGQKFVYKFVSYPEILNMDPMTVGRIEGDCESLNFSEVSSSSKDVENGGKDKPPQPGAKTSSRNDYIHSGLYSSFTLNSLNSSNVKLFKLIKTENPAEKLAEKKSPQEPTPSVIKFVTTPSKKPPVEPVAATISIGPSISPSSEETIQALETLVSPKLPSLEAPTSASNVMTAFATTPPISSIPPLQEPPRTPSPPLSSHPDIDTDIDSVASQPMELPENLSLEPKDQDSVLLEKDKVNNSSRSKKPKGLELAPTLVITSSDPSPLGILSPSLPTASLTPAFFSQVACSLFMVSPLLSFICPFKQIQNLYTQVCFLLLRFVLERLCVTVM
In short: as §1

ETV2 = molecular target: T4, ETV2 (Homo sapiens, UniProt O00321 1-342); settings: protein: recombinant; tags: N-terminal GST; dsDNA, one strand shown
T4 sequence: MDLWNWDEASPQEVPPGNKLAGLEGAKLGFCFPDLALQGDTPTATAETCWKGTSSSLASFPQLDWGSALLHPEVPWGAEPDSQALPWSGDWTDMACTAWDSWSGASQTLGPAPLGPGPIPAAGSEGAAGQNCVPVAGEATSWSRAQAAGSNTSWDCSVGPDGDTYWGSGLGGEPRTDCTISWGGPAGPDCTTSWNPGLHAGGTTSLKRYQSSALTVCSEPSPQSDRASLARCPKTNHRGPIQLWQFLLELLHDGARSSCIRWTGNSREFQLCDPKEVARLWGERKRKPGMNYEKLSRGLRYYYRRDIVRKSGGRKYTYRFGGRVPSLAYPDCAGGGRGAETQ
In short: as §1

ELF3 = molecular target: T5, ELF3 (Homo sapiens, UniProt P78545 1-371); settings: protein: recombinant; tags: N-terminal GST; dsDNA, one strand shown
T5 sequence: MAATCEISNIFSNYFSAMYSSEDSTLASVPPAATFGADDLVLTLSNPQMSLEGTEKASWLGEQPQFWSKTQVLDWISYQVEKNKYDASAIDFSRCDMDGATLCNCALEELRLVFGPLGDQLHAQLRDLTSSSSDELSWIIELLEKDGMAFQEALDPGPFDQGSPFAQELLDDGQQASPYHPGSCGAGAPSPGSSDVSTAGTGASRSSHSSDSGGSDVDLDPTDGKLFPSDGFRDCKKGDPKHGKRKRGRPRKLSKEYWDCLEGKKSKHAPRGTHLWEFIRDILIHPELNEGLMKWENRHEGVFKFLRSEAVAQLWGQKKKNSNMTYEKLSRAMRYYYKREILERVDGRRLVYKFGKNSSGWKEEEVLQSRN
In short: as §1

CRX = CRX (Homo sapiens, UniProt O43186 1-299); settings: protein: recombinant; tags: N-terminal GST; dsDNA, one strand shown
Sequence of CRX (O43186 whole entry): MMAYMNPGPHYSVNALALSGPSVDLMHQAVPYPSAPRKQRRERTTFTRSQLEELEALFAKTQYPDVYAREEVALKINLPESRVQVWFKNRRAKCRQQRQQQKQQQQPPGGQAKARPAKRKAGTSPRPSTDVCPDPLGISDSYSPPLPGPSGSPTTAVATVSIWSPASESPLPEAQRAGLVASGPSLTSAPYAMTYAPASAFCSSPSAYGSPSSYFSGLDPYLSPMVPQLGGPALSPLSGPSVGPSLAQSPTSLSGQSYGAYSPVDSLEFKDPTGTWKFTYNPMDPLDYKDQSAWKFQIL
In short: as §1

ETV1 = ETV1 (Homo sapiens, UniProt P50549 1-477); settings: protein: recombinant; tags: N-terminal GST; dsDNA, one strand shown
Sequence of ETV1 (P50549 whole entry): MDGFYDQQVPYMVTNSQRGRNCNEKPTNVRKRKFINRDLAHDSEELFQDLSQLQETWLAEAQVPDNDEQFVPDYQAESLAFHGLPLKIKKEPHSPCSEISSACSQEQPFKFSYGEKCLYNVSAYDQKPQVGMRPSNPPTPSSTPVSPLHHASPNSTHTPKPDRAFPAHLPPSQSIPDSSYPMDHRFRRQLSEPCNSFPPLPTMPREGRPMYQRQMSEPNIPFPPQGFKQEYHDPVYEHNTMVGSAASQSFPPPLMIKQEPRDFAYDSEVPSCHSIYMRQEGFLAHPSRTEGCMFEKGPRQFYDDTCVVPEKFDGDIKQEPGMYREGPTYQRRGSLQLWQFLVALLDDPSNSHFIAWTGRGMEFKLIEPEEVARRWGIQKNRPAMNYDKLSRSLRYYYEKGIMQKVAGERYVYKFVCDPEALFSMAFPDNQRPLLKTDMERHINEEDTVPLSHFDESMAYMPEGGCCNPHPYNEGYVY
In short: as §1

ERF = molecular target: T6, ERF (Homo sapiens, UniProt P50548 1-548); settings: protein: recombinant; tags: N-terminal GST; dsDNA, one strand shown
T6 sequence: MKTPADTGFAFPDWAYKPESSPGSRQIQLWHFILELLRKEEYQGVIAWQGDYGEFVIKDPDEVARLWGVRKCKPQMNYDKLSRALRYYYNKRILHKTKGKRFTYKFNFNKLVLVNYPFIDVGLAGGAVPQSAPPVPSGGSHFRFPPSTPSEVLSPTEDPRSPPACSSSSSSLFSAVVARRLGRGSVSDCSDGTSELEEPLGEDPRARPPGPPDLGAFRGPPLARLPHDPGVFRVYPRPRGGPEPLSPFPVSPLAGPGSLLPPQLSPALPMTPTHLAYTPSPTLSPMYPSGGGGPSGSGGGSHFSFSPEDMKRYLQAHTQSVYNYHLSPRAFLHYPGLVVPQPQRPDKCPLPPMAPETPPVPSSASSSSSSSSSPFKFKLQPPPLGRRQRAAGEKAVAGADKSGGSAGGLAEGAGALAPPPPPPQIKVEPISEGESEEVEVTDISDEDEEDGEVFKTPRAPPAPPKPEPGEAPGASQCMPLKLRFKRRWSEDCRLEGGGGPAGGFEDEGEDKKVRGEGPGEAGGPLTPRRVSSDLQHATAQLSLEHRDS
In short: as §1

ETV3L = molecular target: T7, ETV3L (Homo sapiens, UniProt Q6ZN32 1-361); settings: protein: recombinant; tags: N-terminal GST; dsDNA, one strand shown
T7 sequence: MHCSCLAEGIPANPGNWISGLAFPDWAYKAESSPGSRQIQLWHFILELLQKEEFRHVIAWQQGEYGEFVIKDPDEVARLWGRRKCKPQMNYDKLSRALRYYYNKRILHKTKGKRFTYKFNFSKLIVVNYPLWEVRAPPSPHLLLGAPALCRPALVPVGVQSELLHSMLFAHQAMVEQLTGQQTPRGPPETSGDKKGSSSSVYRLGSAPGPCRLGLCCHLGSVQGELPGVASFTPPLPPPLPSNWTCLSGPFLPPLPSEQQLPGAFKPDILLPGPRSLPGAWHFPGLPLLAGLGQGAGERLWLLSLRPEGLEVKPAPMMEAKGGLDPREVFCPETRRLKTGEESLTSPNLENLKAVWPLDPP
In short: as §1

ETS2 = molecular target: T8, ETS2 (Homo sapiens, UniProt P15036 1-469); settings: protein: recombinant; tags: N-terminal GST; dsDNA, one strand shown
T8 sequence: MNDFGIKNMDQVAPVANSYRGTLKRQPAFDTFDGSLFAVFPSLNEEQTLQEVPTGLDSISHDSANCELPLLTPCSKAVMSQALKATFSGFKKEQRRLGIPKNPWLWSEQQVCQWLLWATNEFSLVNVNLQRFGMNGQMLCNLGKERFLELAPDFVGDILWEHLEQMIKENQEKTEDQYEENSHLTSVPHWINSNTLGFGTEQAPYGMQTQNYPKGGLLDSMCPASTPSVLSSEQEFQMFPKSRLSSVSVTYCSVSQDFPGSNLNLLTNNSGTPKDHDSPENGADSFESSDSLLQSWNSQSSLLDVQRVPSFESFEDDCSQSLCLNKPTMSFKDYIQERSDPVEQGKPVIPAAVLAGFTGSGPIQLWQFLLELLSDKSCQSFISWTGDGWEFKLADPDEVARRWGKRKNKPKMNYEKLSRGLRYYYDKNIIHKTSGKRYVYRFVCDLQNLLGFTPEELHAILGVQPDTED
In short: as §1

SPDEF = molecular target: T9, SPDEF (Homo sapiens, UniProt O95238 1-335); settings: protein: recombinant; tags: N-terminal GST; dsDNA, one strand shown
T9 sequence: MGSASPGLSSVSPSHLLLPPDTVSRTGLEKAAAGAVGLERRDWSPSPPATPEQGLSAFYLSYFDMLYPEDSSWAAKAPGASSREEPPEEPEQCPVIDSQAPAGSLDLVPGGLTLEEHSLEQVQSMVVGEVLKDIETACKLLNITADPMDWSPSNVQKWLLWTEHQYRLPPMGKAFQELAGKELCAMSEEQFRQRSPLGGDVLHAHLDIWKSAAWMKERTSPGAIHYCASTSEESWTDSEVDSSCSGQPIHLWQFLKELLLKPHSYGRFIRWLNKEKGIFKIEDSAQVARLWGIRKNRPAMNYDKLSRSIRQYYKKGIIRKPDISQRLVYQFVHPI
In short: as §1

ETV7 = molecular target: T10, ETV7 (Homo sapiens, UniProt Q9Y603 1-341); settings: protein: recombinant; tags: N-terminal GST; dsDNA, one strand shown
T10 sequence: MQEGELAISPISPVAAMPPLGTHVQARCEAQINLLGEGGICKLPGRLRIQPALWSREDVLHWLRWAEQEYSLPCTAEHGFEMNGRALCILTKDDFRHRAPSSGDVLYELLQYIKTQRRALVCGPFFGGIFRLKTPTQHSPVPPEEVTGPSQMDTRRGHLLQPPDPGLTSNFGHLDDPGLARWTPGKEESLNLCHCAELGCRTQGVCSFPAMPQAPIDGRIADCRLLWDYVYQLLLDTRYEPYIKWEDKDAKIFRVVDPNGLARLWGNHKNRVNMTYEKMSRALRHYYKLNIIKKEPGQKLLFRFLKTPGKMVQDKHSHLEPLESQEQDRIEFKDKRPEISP
In short: as §1

ELF5 = molecular target: T11, ELF5 (Homo sapiens, UniProt Q9UKW6-2 1-255); settings: protein: recombinant; tags: N-terminal GST; dsDNA, one strand shown
T11 sequence: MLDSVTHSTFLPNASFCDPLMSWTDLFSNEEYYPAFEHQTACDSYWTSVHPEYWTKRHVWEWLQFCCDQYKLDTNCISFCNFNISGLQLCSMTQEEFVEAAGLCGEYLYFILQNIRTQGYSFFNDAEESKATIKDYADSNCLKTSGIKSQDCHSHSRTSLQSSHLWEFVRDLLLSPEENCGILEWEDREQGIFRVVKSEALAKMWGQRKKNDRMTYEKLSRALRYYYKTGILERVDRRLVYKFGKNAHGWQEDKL
In short: as §1

ETV3 = molecular target: T12, ETV3 (Homo sapiens, UniProt P41162-2 1-143); settings: protein: recombinant; tags: N-terminal GST; dsDNA, one strand shown
T12 sequence: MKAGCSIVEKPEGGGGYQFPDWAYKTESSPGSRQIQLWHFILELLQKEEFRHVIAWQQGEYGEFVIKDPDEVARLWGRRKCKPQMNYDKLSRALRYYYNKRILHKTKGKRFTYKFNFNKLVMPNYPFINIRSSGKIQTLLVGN
In short: as §1

ETV6 = ETV6 (Homo sapiens, UniProt P41212 1-452); settings: protein: recombinant; tags: N-terminal GST; dsDNA, one strand shown
Sequence of ETV6 (P41212 whole entry): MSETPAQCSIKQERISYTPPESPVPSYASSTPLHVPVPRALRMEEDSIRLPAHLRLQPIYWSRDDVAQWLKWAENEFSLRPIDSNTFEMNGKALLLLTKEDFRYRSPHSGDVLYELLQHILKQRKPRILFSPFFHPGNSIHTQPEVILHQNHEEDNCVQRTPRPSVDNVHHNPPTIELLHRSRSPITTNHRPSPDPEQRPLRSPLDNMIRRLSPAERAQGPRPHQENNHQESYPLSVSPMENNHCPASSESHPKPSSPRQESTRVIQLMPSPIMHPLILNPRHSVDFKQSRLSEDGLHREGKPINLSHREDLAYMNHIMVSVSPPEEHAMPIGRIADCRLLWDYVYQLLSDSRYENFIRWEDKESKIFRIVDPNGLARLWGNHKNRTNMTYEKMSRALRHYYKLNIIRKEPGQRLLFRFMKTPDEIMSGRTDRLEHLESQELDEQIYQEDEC
In short: as §1

With TCTCCA the binding signal (FEV) was 1.44 fold enrichment (6-mer frequency, TF over GST control), the binding signal (ETV5) was 1.39 fold enrichment (6-mer frequency, TF over GST control) and the binding signal (HSF1) was 1.91 fold enrichment (6-mer frequency, TF over GST control). For the same sequence, the binding signal (SPIC) was 1.36 fold enrichment (6-mer frequency, TF over GST control), the binding signal (ELF4) was 1.42 fold enrichment (6-mer frequency, TF over GST control) and the binding signal (ELK4) was 1.69 fold enrichment (6-mer frequency, TF over GST control). The binding signal (ETV2) was 1.55 fold enrichment (6-mer frequency, TF over GST control), the binding signal (ELF3) was 1.29 fold enrichment (6-mer frequency, TF over GST control) and the binding signal (CRX) was 1.52 fold enrichment (6-mer frequency, TF over GST control). The binding signal (ETV1) was 1.38 fold enrichment (6-mer frequency, TF over GST control), the binding signal (ERF) was 1.42 fold enrichment (6-mer frequency, TF over GST control) and the binding signal (ETV3L) was 1.58 fold enrichment (6-mer frequency, TF over GST control). The binding signal (ETS2) was 1.53 fold enrichment (6-mer frequency, TF over GST control), the binding signal (SPDEF) was 1.5 fold enrichment (6-mer frequency, TF over GST control) and the binding signal (ETV7) was 1.31 fold enrichment (6-mer frequency, TF over GST control). The binding signal (ELF5) was 1.37 fold enrichment (6-mer frequency, TF over GST control), the binding signal (ETV3) was 1.41 fold enrichment (6-mer frequency, TF over GST control) and the binding signal (ETV6) was 1.4 fold enrichment (6-mer frequency, TF over GST control).
